Source: PubChem
SW480 rerep: DNA re-replication induction in SW480 cells; SW480 DNA re-replication, Hoechst DNA content imaging, 48 h; Potency, µM (series often up to 46.1 µM), inactives show at the top dose re-replication activation, usual class: activators; hit rate 1.8% among 340,000; note: potency is the fitted concentration of half-maximal effect; % of control where 0% means no effect; nearly all actives have a fitted effect of over 55% in size
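Compounds, transferred as 23 nL by pin tool, were incubated with cells for 48 hr; DNA content per nucleus was then quantified by Hoechst staining and fluorescence plate imaging.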
Vif-A3G inh: blocks the Vif interaction with human APOBEC3G. Q9HC16. HeLa A3G-eYFP + Vif (tagged APOBEC3G with the HIV-1 protein that degrades it), YFP fluorescence, overnight. Potency, µM (highest dose often 46.1 µM), inactives show top-dose activity, negative = active, actives largely listed as inhibitors. hit rate 0.076% among 410,000; note: potency is the fitted concentration of half-maximal effect; % is set by controls: 0 for no effect and ±100 for the full control effect; nearly all actives have a fitted effect of over 60% in size
Target sequence (Q9HC16 whole entry, looked up): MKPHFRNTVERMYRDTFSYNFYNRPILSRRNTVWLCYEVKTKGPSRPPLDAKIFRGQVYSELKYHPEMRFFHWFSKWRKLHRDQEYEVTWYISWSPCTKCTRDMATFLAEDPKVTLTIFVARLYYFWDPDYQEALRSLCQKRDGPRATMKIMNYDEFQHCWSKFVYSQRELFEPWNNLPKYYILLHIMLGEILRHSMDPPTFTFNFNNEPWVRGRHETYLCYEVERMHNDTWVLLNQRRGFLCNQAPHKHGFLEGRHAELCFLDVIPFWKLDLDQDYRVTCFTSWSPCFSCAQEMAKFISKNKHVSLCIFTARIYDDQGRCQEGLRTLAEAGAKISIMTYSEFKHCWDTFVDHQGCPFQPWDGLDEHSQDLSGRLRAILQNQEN
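Read-out is eYFP fluorescence (Ex 488/Em 500-530) from Vif-expressing HeLa A3G-eYFP cells; more signal means A3G escaped Vif-mediated degradation. Cells plated overnight, compound pinned in, incubated overnight at 37 deg C.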
Giardia killer: Giardia lamblia killing | Giardia lamblia trophozoite viability | activity change, % at 7.66 µM, hits read low | hit rate 0.15% among 340,000 | AID 540267; in the data active = activity change below about -80%; inconclusive = between about -30% and that limit;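 note: parasites exposed to compound for two days anaerobically before the ATP read; % is set by controls: 0 for no effect and ±100 for the full control effect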
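Media and compound were dispensed first, then trophozoites at 100 cells/well; plates sat 48 hrs at 37 deg C without oxygen before ATP luminescence reagent was added and read after 15-30 min at room temperature.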
IL1B secr inh: inhibitors of inflammasome signaling (IL-1 beta secretion). activity change, % at 57.5 µM. THP-1 LPS/ATP IL-1B secretion, AlphaLISA, 16 h; hits give low values. AID 743279. hit rate 4.7% among 360,000; in the data active = activity change below about -50%; inconclusive = mostly about -30% to -49%; note: % is set by controls: 0 for no effect and ±100 for the full control effect
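THP-1 cells pretreated 1 hr with compounds (up to 57.5 uM final), then stimulated with LPS (250 ng/mL final) plus ATP (1.25 mM final); secreted IL-1B measured by AlphaLISA after 16 hr, decreased signal indicating inhibition.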
MCF10A rerep: induces DNA re-replication in MCF 10a normal breast cells; MCF 10A DNA re-replication, Hoechst nuclear intensity, 48 h; Potency, µM (doses to about 46.1 µM), without a hit: at the highest dose activity, positive = re-replication, actives largely listed as activators; hit rate 2.9% among 350,000; AID 624296; note: potency is the fitted concentration of half-maximal effect; % of control where 0% means no effect; nearly all actives have a fitted effect of over 50% in size
Vif-A3F inh: Vif-A3F binding inhibition | HeLa A3F-eYFP + Vif (tagged APOBEC3F with the HIV-1 protein that degrades it), YFP fluorescence increase | Potency, µM (titrated, usually from 46.1 µM), inactives show top-dose activity, negative = active | hit rate 0.2% among 390,000 | AID 602313; note: potency is the fitted concentration of half-maximal effect; % of control where 0% means no effect; nearly all actives have a fitted effect of over 65% in size
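HeLa cells stably expressing A3F-eYFP plus Vif, plated and incubated overnight at 37 deg C, then exposed to compounds overnight at 37 deg C. Blocked degradation read as raised yellow fluorescence (Ex 488/Em 500-530).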
* = called active by the depositor; u = inconclusive; x = not tested or not shown; [ ] = another dose, or the depositor's remark. The list is not random: actives were taken first. Their share in the collection is about 6.9%. Unless noted, calls come from the whole dose curve; as a rule, active = well fitted curve in the direction sought with a large enough effect; inconclusive = small, poorly fitted or top-dose-only effect, or another doubt; inactive = no such curve, though single readings can be large; an effect the other way counts as inactive or inconclusive.

SMILES	SW480 rerep	Vif-A3G inh	Giardia killer	IL1B secr inh	MCF10A rerep	Vif-A3F inh
COC(=O)[C@@]1(Cc2ccc(OC)cc2)[C@H]2c3cc(C(=O)N4CCCC4)n(CCN4CCOCC4)c3C[C@H]2CN1C(=O)c1ccccc1	x	x	x	-0.3	x	x
O=C(NCc1ccccc1)c1ccc(Cn2c(=O)c3cccn3c3cccnc32)cc1	x	-6.1%	x	x	x	1.8%
COc1cc(Nc2ccn3nc(-c4ccc(F)cc4)cc3n2)cc(OC)c1OC	x	-6.5%	x	-68.5*	x	x
Cc1ccccc1OCC(O)CN1CCN(CC(O)COc2ccccc2C)C(C)C1 (stereo not given)	6.5%	1.9%	4.6	-63.1*	u	-14.1%
COc1ccccc1NC(=O)Nc1nc(CC(=O)NCc2ccccn2)cs1	11.6µM*	-3.8%	-0.9	14.5	u	u
COc1ccc(C(=O)NCCNc2ccccc2[N+](=O)[O-])cc1	-33.2%	4.6%	u	u	-2.5%	-25.1%
COc1ccccc1NC(=O)N1CCc2c([nH]c3ccccc23)C1C(F)(F)F (stereo not given)	14.1%	0.0%	-3.2	-60.5*	u	-2.1%
O=C(Nc1nc(-c2cc(Cl)sc2Cl)cs1)c1cccs1	17.8%	-5.9%	-19.9	u	8.2µM*	-2.2%
CCN(CCNC(=O)C1CCN(Cc2nc(-c3ccc(Cl)cc3)oc2C)CC1)c1ccccc1	u	-12.8%	11.0	-53.7*	u	0.1%
CCOc1ccccc1OCC(=O)N/N=C(\C)Cc1ccc(OC)cc1	8.2µM*	u	4.0	0.4	u	-17.8%
O=C(COC(=O)c1cc(=O)[nH]c2ccccc12)NC(=O)c1ccccc1	25.9µM*	-3.3%	-2.4	1.1	-1.4%	6.6%
CCCc1ccc(C(=O)O/N=C(\N)c2ccccn2)cc1	10.3%[1.84 µM]	-9.1%	7.3	-57.5*	u	-22.6%
COc1cc(/C=C2/SC(=S)N(CCC(=O)Nc3ccc(C(=O)O)cc3)C2=O)cc(OC)c1OC	u	-19.7%	36.8	u	4.7%	-8.5%
COc1ccccc1NC(=S)N(Cc1ccco1)Cc1cc2cc(C)cc(C)c2[nH]c1=O	20.6µM*	u	-2.8	20.2	13µM*	-5.5%
COc1cc(C(=O)CCN2CCC(c3ccccc3)C2)cc(OC)c1OC (stereo not given)	u	-18.5%	0.5	-104.8*	3.66µM*	-2.1%
Cc1ccc(NC(=O)CN2C(=O)CCc3cc(S(=O)(=O)N4CCOCC4)ccc32)cc1N(C)C	x	-2.9%	x	x	x	-7.1%
COc1ccccc1CNS(=O)(=O)c1cc(CN2C(=O)c3cccnc3C2=O)ccc1OC	-20.9%	-1.7%	33.4	10.5	27.9%	1.4%
COc1ccc(NC(=O)c2ccc(NC(=O)C(C)C)cc2)c([N+](=O)[O-])c1	-6.6%	-8.6%	-8.3	6.0	-6.5%	10µM*
CCOc1cc(/C=C(/C#N)C(=O)Nc2ccc(O)cc2)cc(Br)c1O	2.06µM*	u	6.8	33.3	0.184µM*	u
COc1ccccc1NC(=S)N(Cc1ccco1)Cc1cc2ccc(C)c(C)c2[nH]c1=O	u	-63.0%	-17.0	10.9	u	u
N#Cc1ccccc1/C=N/Nc1nc(-c2ccccc2)c2cc(Cl)ccc2n1	-1.3%	5.2%	-7.6	-15.3	15.6%	u
S=C(NCc1ccco1)N1CCN(c2nc(-c3ccc(Cl)cc3)cs2)CC1	3.7%	2.3%	10.8	-60.7*	10.7%	3.5%
O=c1c(Cl)c(Cl)cnn1-c1ccccc1	4.11µM*	u	7.8	-98.8*	3.66µM*	-2.8%
Cc1ccc(-n2nc(C)c3c(C(=O)Nc4ccc(Br)c(C)c4)cc(C)nc32)cc1	x	0.2%	x	x	x	0.9%
O=C(NCc1noc2ccccc12)Nc1ccc(F)cc1F	x	1.0%	x	x	x	4.7%
SMILES	SW480 rerep	Vif-A3G inh	Giardia killer	IL1B secr inh	MCF10A rerep	Vif-A3F inh
Cc1cc(SCC#N)n2nc(C)c(-c3ccccc3)c2n1	4.3%	-6.1%	-18.2	-59.6*	u	-5.6%
CCn1c(=O)c(C(=O)NCc2ccc(Cl)cc2)c(O)c2ccccc21	-51.9%	0.1%	8.9	19.9	0.581µM*	-0.6%
COc1ccc(/C=C/C(=O)c2c(O)ccc3c(C)cc(=O)oc23)cc1	-4.0%	-0.7%	-9.9	u	20.6µM*	3.1%
CCN(CC)CCCN(c1ccccc1)C1Cc2ccccc2C1	u	x	x	x	29.4%	x
O=c1c2cc(N3CCOCC3)ccc2[nH]c(=S)n1Cc1ccccc1Cl	u	-0.1%	-3.9	19.9	23.1µM*	0.0%
COc1ccc(/C(N)=N/OC(=O)Cc2ccc(C)cc2)cc1OC	2.91µM*	3.8%	-9.7	12.0	u	3.3%
CCCCc1nn2c(=O)cc(COC(=O)c3ccccc3NC(=O)c3ccccc3OC)nc2s1	x	-1.2%	x	x	x	0.9%
O=C(CN1C(=O)NC(Cc2c[nH]c3ccccc23)C1=O)Nc1cccc(S(=O)(=O)N2CCCCCC2)c1 (stereo not given)	15.8%	-7.8%	-13.5	-55.0*	48.7%	0.7%
Cc1ccc(-n2ncc3c2CC(C)(C)CC3NC(=O)c2ccccn2)cc1 (stereo not given)	8.9%	1.2%	-0.2	-81.0*	20.7%	-3.8%
COc1ccc(C)cc1NC(=O)CN1c2ccccc2S(=O)(=O)c2ccccc21	x	1.2%	x	x	x	-6.9%
Cc1nn(-c2ccc(N3CCCC3)nn2)c(C)c1CCC(=O)N1CCN(c2ccccc2F)CC1	x	-1.9%	x	x	x	-0.3%
COc1ccnc(Oc2ccc(F)cc2)c1C(=O)N/C=N/OCc1ccc(Cl)cc1Cl	2.31µM*	-1.6%	23.5	-12.9	u	-0.8%
COc1ccccc1C1C=C(c2ccc(C)cc2)Nc2nnnn21 (stereo not given)	5.6%	-7.2%	-11.6	u	-1.9%	3.3%
COc1cc(/C=C2\SC(=S)N(CCC(=O)Nc3ccc(O)cc3)C2=O)cc(OC)c1OC	u	-8.9%	16.1	36.7	16.4µM*	-3.4%
O=C(Nc1ccc(F)c(F)c1)c1cnn2c1NC(=C1CC1)C=C2C(F)(F)F	x	2.7%	x	x	x	x
C#CCSc1nc2ccccc2c(=O)n1CC=C	x	-0.5%	-18.4	x	x	x
COc1ccc(OC)c(NC(=O)Nc2nc(C(C)N)cs2)c1 (stereo not given)	x	2.3%	x	-68.9*	x	x
N=c1nc(-c2ccccc2)n(-c2ccccc2)s1	x	-0.3%	13.8	x	x	x
